The results in this text go back to publication PMC4336329 (PLoS ONE, 2015).

Out of some 310,000 compounds screened, about 14,000 (4.5%) showed an effect of 50% or more. The effect is printed as a negative number. What follows is part of a selection rich in strong results, with near analogues and random picks from the rest.
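Also: peak tail current of the secondary pulse compared with the same well before compound.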

human ether-à-go-go-related gene (hERG) potassium channel, sequence (Q12809 whole entry, looked up): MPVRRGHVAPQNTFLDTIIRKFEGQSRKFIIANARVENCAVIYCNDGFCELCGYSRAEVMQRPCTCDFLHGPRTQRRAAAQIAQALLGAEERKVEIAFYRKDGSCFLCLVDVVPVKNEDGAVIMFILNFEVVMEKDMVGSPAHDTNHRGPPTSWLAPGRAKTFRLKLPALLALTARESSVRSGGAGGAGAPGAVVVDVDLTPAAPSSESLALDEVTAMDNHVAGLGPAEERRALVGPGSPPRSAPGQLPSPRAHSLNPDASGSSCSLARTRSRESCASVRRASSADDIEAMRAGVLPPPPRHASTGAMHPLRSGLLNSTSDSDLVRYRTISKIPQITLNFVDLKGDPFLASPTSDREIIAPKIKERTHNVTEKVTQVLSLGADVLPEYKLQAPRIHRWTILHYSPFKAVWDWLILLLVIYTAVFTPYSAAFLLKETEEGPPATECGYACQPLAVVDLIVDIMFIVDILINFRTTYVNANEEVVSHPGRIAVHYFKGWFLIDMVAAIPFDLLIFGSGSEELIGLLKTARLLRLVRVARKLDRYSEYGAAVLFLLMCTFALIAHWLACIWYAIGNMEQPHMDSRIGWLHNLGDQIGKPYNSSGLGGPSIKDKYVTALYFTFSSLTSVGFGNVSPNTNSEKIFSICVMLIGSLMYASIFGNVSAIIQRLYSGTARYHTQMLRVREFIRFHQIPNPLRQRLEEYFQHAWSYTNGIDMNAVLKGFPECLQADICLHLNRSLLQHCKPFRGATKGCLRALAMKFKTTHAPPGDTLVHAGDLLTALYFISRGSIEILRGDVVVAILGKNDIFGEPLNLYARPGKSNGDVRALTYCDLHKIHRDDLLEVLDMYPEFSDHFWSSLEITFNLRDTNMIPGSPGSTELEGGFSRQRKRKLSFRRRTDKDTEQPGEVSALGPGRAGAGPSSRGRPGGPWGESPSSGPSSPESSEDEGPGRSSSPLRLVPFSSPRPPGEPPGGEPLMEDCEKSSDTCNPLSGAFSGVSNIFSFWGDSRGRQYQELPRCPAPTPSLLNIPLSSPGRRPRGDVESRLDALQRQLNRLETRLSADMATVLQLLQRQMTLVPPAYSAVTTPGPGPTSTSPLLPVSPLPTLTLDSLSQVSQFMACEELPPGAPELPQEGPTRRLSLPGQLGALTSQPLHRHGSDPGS

This experiment addresses human ether-à-go-go-related gene (hERG) potassium channel (human, UniProt Q12809). Briefly: primary screen, population patch clamp on CHO cells stably expressing hERG; higher = less effect of the substance.
As for `CN(C)CCCN(C(=O)c1cc(-c2cccs2)nc2ccccc12)c1nc2ccc(F)cc2s1.Cl`, the “hERG current change (%, negative = inhibition) at 10uM” value came out at 5.59%.

On to `Cc1ccc(-c2cc(C(F)(F)F)n3nc(C(=O)N4CCN5CCCC5C4)cc3n2)cc1` (centres unmarked), for which the “hERG current change (%, negative = inhibition) at 10uM” value is -48.3%.

As for `O=C(NCC(=O)N1CCN(C(=O)c2ccccc2)CC1)c1ccccc1`, the “hERG current change (%, negative = inhibition) at 10uM” value was 5.05%.

With `c1ccc2c(N3CCCCC3)nc(N3CCCC3)nc2c1`, the “hERG current change (%, negative = inhibition) at 10uM” value is -69.6%.

With `Cc1ccc(S(=O)(=O)N2CCOCC2)cc1C(=O)OCCOc1cccc(Cl)c1`, the “hERG current change (%, negative = inhibition) at 10uM” value is recorded as -9.45%.

Consider `Cc1cc(C(=O)Nc2ccccc2)oc1C`, for which the “hERG current change (%, negative = inhibition) at 10uM” value is recorded as 7.57%.

On to `COc1ccc(CC(=O)NNS(=O)(=O)c2ccc(F)cc2)cc1OC`, for which the “hERG current change (%, negative = inhibition) at 10uM” value was 0.969%.

Regarding `Cc1ncc([N+](=O)[O-])n1CCOC(=O)NC(Nc1ccc(F)cc1)C(Cl)(Cl)Cl` (centres unmarked), the “hERG current change (%, negative = inhibition) at 10uM” value is -54.6%.

For the compound `Cc1cccc(OCc2n[nH]c(=S)n2-c2ccccc2)c1`, the “hERG current change (%, negative = inhibition) at 10uM” value was 10.1%.

`CC(C)(C)NC(=O)c1cc(-c2ccccc2)n[nH]1`: the “hERG current change (%, negative = inhibition) at 10uM” value came to 11.5%.

On to `O=C(N[C@H]1CC1c1ccccc1)c1ccc([N+](=O)[O-])cc1` (some centres unmarked), for which the “hERG current change (%, negative = inhibition) at 10uM” value was -6.56%.

Turning to `O=C(NC1CCCCC1)C(c1ccc(F)cc1)N(C(=O)c1csnn1)C1CCCC1` (centres unmarked), the “hERG current change (%, negative = inhibition) at 10uM” value is -7.88%.

Turning to `O=C(NCc1cccnc1)C1CCN(S(=O)(=O)c2cccc(C(F)(F)F)c2)CC1`, the “hERG current change (%, negative = inhibition) at 10uM” value is 2.69%.

In the case of `Cc1cccc(N2CCN(C(=O)COc3ccc4ccc(=O)oc4c3)CC2)c1C`, the “hERG current change (%, negative = inhibition) at 10uM” value is 5.66%.

For `Cc1c(Cl)cccc1NC(=S)N1CCN(c2ccc([N+](=O)[O-])cn2)CC1`, the “hERG current change (%, negative = inhibition) at 10uM” value worked out at 2.33%.

As for `O=C(NCc1cccs1)c1ccccc1F`, the “hERG current change (%, negative = inhibition) at 10uM” value is on record as -3.47%.

Regarding `CC(=O)N1CCC(C(=O)c2ccc(Cl)cc2)CC1`, the “hERG current change (%, negative = inhibition) at 10uM” value is -0.317%.

As to `O=S(=O)(c1cccs1)N1CCN(CC(O)COc2cccc(Br)c2)CC1` (centres unmarked), the “hERG current change (%, negative = inhibition) at 10uM” value was -61.1%.

For `O=C(CNC(=O)c1ccccc1)OCCCOC(=O)CNC(=O)c1ccccc1`, the “hERG current change (%, negative = inhibition) at 10uM” value is given as 11.8%.

In the case of `Cc1sc(NC(=O)Cc2ccc3c(c2)OCO3)nc1-c1ccc2c(c1)CCN2C(=O)c1ccccc1F`, the “hERG current change (%, negative = inhibition) at 10uM” value is -0.586%.

Take `OCCC1CN(Cc2nc(-c3ccccc3)cs2)CCN1CCc1ccccc1` (centres unmarked): the “hERG current change (%, negative = inhibition) at 10uM” value is reported as -77.8%.

For the compound `Cc1ccc(N2OC3C(=O)NC(=O)C3C2c2ccco2)cc1` (centres unmarked), the “hERG current change (%, negative = inhibition) at 10uM” value was determined as 7.89%.

`O=C(c1cccn2c(=O)c3ccccc3nc12)N1CCN(c2ccccn2)CC1`: the “hERG current change (%, negative = inhibition) at 10uM” value is -53%.

`COCCN=C1Sc2nc3ccc(C)cc3cc2CN1Cc1ccco1`: the “hERG current change (%, negative = inhibition) at 10uM” value is given as -61%.

For `O=C(c1cc(COc2c(F)cccc2F)on1)N1CCC(c2ccncc2)CC1`, the “hERG current change (%, negative = inhibition) at 10uM” value is -38.5%.

Regarding `Cc1c(CN2CCC(n3nccc3NC(=O)CCc3ccccc3)CC2)cnn1C`, the “hERG current change (%, negative = inhibition) at 10uM” value is recorded as 12.6%.

In the case of `CCOC(=O)c1c(C)[nH]c(C)c1C(=O)COC(=O)c1cccc(S(=O)(=O)NC)c1`, the “hERG current change (%, negative = inhibition) at 10uM” value was -7.56%.

For the compound `CCN(CC)S(=O)(=O)c1cc(NC(=O)[C@@H](NC(N)=O)C(C)C)ccc1C`, the “hERG current change (%, negative = inhibition) at 10uM” value is given as 15.5%.

Regarding `COc1cc(/C=C2/SC(=S)N(CCC(=O)Nc3ccccc3)C2=O)cc(OC)c1OC`, the “hERG current change (%, negative = inhibition) at 10uM” value is 13.8%.

Regarding `COc1ccc(-c2cc(C(F)F)nc(-n3nc(C)cc3C)n2)cc1`, the “hERG current change (%, negative = inhibition) at 10uM” value is 11.7%.

Turning to `O=C(CN1CCN(S(=O)(=O)N2CCCCC2)CC1)Nc1ccc(Br)cc1`, the “hERG current change (%, negative = inhibition) at 10uM” value is listed as -78.2%.

Consider `O=C(CCC(=O)N1CCOc2ccccc21)NCCCN1CCOCC1`, for which the “hERG current change (%, negative = inhibition) at 10uM” value was 5.91%.
